The record followed here is PubChem BioAssay.

SMILES strings stand for the structures. Activity calls are given as the source filed them. Unless noted, how the calls were made is not given here.

A short description of test [1]: resazurin metabolic signal in HepG2 cells – cell-based, resazurin fluorescence, 24 h, PK04 Diversity Set, profiling panel (AID 1172). The following applies: HepG2 viability, higher = more signal.
Test [2] in a line: budding yeast growth changes without added modifier – OD600, strain BY4716, 24 h, basal condition, primary screen (AID 1173). The settings on record: S. cerevisiae BY4716 growth, OD600, 24 h; higher = more signal, called active from +8 up or from −8 down.
Test [3] is described as follows: viability profiling in MM1S myeloma cells – cell-based, resazurin fluorescence, basal, 24 h, PK04 Diversity Set, profiling panel (AID 1174).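 Further: MM1S multiple myeloma cell line.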 The settings on record: higher = more signal, called active from +8 up or from −8 down. For orientation: Alamar Blue is a resazurin reagent that responds to reducing activity.
Test [4] concerns the target Dihydroorotate dehydrogenase (quinone), mitochondrial (Plasmodium falciparum (isolate 3D7)) (UniProt Q08210). Kind of test: inhibition of P. falciparum DHODH – biochemical, C-terminal His tag, absorbance 600 nm, primary screen (AID 1175).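 Further: recombinant parasite enzyme with a five histidine tag at its C terminus.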 The settings on record: PfDHODH enzyme, DCIP absorbance 600 nm; higher = more signal, called active from +8 up or from −8 down.
The nature of test [5]: inhibition of PAO1 biofilm formation – strain PAO1, LB-PBS medium, absorbance 600 nm, primary screen (AID 1176). The settings on record: P. aeruginosa PAO1 growth/biofilm, A600, 12 h; higher = more signal.
Test [6] can be described thus: growth modulation of vineyard yeast isolate – strain RM11-1a, OD600, basal, 24 h, primary screen (AID 1177).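 Further: cultures grown under basal conditions with no added stressor.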 The settings on record: S. cerevisiae RM11-1a growth, OD600, 24 h; higher = more signal, called active from +8 up or from −8 down.
Test [7] in a line: growth of efflux-deficient E. coli DRC39 – strain DRC39, OD650, 24 h, E. coli filamentation inducers, primary screen (AID 1178).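 Further: growth measured as culture turbidity by optical density at 650 nm.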 The settings on record: E. coli DRC39 acrAB, higher = more signal, called active from +8 up or from −8 down.
A short description of test [8]: growth of efflux-deficient E. coli DRC39 – strain DRC39, OD650, 48 h, E. coli filamentation inducers, primary screen (AID 1179).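 Further: screen aims at cell division blockers that make cells filament.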 The following applies: E. coli DRC39 delta-acrAB growth, higher = more signal, called active from +8 up or from −8 down.
The nature of test [9]: viability profiling in RPMI8226 myeloma cells – cell-based, resazurin fluorescence, basal, 24 h, PK04 Diversity Set, profiling panel (AID 1180).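 Further: RPMI8826 multiple myeloma cell line at 5000 cells per well.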 The following applies: higher = more signal.
Test [10] deals with E3 ubiquitin-protein ligase XIAP (Homo sapiens) (UniProt P98170). The test can be described thus: small molecules binding XIAP protein – biophysical, small-molecule microarray, fluorescence 635 nm, primary screen (AID 1181).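 Further: score merges 667 nm emission and signal to noise over triplicate slides.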 The settings on record: higher = more signal.
Chain of E3 ubiquitin-protein ligase XIAP (Homo sapiens) (P98170 whole entry, looked up, the tested form may be a part): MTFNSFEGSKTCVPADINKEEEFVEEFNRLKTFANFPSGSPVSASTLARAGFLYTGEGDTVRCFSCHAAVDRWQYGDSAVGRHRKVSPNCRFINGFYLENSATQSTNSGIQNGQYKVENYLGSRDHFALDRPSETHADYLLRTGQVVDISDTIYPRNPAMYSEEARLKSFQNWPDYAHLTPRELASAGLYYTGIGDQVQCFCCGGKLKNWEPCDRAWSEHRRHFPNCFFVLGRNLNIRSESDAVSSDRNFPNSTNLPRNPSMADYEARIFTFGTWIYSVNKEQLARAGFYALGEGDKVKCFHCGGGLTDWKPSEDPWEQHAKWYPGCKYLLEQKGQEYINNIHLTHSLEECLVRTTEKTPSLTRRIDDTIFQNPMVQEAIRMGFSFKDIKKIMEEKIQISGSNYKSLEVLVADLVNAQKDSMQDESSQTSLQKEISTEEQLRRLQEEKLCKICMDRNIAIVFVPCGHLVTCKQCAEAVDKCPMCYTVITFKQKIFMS
For test [11], the system named is XIP peptide (Xip251-270) binding. Kind of test: XIP fragment 251-270 binding compounds – biochemical, small-molecule microarray, fluorescence 635/667 nm, 0.1 µg/mL protein, primary screen (AID 1182). The settings on record: fluorescent protein binding, 635 nm, higher = more signal, called active from +8 up or from −8 down.
Test [12] deals with XIP peptide (Xip251-270). Kind of test: compounds binding XIP fragment 251-270 – biochemical, small-molecule microarray, fluorescence 635/667 nm, 0.5 µg/mL protein, primary screen (AID 1183). The settings on record: fluorescence 635 nm, higher = more signal.
A short description of test [13]: blood-stage malaria parasite viability loss – strain 3D7, DAPI fluorescence, 100 nL, primary screen (AID 1184).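 Further: parasites grown inside human red blood cells in medium with human serum.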 The settings on record: P. falciparum 3D7 growth, 3 d, higher = more signal.
Test [14] addresses Homeobox protein Hox-A13 (Mus musculus) (UniProt Q62424). The test can be described thus: disruptors of Hoxa13 oligonucleotide interaction – biochemical, fluorescence polarization, labeled oligonucleotide, primary screen (AID 1185). The following applies: Hoxa13:DNA binding, 15 min, higher = more signal, called active from +8 up or from −8 down. Background: In fluorescence polarisation assays a small probe gives low polarisation when free and higher when bound to something large.

The nature of test [15]: blockers of DNA damage checkpoint Chk1 activation – imaging, HeLa, hydroxyurea, phospho-Chk1 antibody, percent positive cells, primary screen (AID 1186). The settings on record: hydroxyurea-induced phospho-Chk1 immunofluorescence imaging, higher = more signal.
Test [16] is described as follows: blockers of DNA damage checkpoint Chk1 activation – imaging, HeLa, hydroxyurea, phospho-Chk1 nuclear intensity, primary screen (AID 1187). The following applies: hydroxyurea-induced phospho-Chk1 immunofluorescence imaging, higher = more signal.

Chain of Dihydroorotate dehydrogenase (quinone), mitochondrial (Plasmodium falciparum (isolate 3D7)) (Q08210 whole entry, looked up): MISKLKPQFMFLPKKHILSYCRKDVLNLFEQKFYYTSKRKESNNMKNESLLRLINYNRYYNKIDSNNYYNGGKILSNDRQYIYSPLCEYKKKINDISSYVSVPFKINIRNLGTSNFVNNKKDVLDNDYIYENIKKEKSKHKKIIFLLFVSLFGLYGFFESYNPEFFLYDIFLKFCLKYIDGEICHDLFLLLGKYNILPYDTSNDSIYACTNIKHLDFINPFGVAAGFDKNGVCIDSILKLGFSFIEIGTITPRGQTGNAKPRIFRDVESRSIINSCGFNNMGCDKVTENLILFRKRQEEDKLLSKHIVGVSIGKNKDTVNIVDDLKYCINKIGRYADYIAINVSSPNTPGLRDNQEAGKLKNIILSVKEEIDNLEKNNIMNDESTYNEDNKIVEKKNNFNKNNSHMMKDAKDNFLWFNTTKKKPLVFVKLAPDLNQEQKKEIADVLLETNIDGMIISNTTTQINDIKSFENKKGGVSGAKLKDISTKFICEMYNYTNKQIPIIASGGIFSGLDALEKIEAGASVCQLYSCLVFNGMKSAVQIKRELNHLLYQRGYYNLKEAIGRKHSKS
Chain of Homeobox protein Hox-A13 (Mus musculus) (Q62424 whole entry, looked up): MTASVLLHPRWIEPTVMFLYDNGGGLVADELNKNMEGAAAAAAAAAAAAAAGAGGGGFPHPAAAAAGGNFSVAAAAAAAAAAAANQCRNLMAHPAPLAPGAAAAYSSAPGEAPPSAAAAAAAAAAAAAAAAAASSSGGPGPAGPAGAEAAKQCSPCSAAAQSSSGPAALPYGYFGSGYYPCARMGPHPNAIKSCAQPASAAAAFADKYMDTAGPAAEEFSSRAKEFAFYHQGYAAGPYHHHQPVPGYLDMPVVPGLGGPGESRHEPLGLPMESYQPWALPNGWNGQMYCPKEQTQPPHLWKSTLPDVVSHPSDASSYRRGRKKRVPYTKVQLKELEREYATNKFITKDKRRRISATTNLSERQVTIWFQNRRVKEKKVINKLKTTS

As to `COCCOC(=O)N1C(=O)[C@@]2(c3ccccc31)[C@H](c1ccccc1OCCO)N1[C@H](c3ccccc3)[C@H](c3ccccc3)OC(=O)[C@H]1[C@@H]2C(=O)N1CCCCCCC1`, the z-score in test [1] was 0.293; in [2], 1.7 (inactive); in test [3] it was -0.097 (inactive); in [5], 2.48 (inactive); in [6] it was 1.39 (inactive); in test [7], 0.542 (inactive). Further, the z-score is -1.15 (inactive) in test [8]; -0.353 in [9]; -2.01 in [13]; 2.31 (inactive) in [14]; 0.203 (inactive) in test [15]; 0.424 (inactive) in test [16]. The composite z-score in test [4] is 0.054 (inactive); in [10] it was 1.57; in test [11], 1.55 (inactive); in [12], 0.846.
`CN1C(=O)C2C=CC(C(O)c3ccc(F)cc3)N(NC(=O)OC(C)(C)C)C2C1=O` (centres undefined): the z-score in [1] was -1.37; in [2], 1.18 (inactive); in test [3], -0.67 (inactive); in [5], 0.503 (inactive); in test [6], 1.09 (inactive); in test [7] it was -0.592 (inactive). Also, the z-score in test [8] is -0.764 (inactive); in [9] it was -1.37; in test [13], -0.383; in test [14], -2.11 (inactive); in test [15], 0.058 (inactive); in test [16], -0.173 (inactive). Also, the composite z-score in [4] was 0.929 (inactive); in test [10], 0.171; in test [11], -0.0758 (inactive); in test [12], 0.258.
For `CC1(C)C(=O)C(c2ccccc2)=C2CN3C(=O)N(CCc4ccccc4)C(=O)C3(Cc3ccc(C(F)(F)F)cc3)C=C21` (centres undefined), the z-score in test [1] was -0.967; in test [2], 1.72 (inactive); in [3] it was -1.33 (inactive); in [5], 0.0539 (inactive); in test [6], 1.9 (inactive); in [7], -1.01 (inactive). Besides, the z-score in test [8] is -0.756 (inactive); in test [9] it was -1.03; in test [13], -0.745; in test [14], -1.55 (inactive); in test [15], 0.175 (inactive); in test [16], 0.0024 (inactive). Also, the composite z-score is 0.46 (inactive) in [4], 0.0322 in [10], 0.251 (inactive) in test [11] and 0.279 in test [12].
Take `CC(C)C(=C=CC[C@@H](O)c1cccc(OCCO)c1)C[C@@H](O)COCc1ccccc1`: the z-score in [1] is 0.564; in [2] it was -1.91 (inactive); in [3], 0.301 (inactive); in [5], 0.424 (inactive); in [6] it was -2.4 (inactive); in test [7], 0.789 (inactive). For the same compound, the z-score in test [8] was 0.633 (inactive); in test [9] it was 0.47; in test [13] it was -1.18; in test [14] it was -4.48 (inactive); in test [15] it was -1.66 (inactive); in test [16] it was -0.631 (inactive). Further, the composite z-score in test [4] is -3.34 (inactive); in test [10] it was -0.119; in test [11] it was -0.096 (inactive); in test [12] it was 0.294.
`NCCCCCNC(=O)[C@H]1C[C@H]2C(=O)N[C@@H](Cc3ccccc3)C(=O)N2[C@H]1c1ccc(O)cc1`: the z-score in test [1] was -0.255; in test [2], -0.53 (inactive); in [3], -0.115 (inactive); in test [5], 0.351 (inactive); in test [6], -0.334 (inactive); in test [7], 0.442 (inactive). Besides, the z-score in test [8] is 0.69 (inactive); in test [9] it was -0.518; in test [13], -0.236; in test [14], -3.78 (inactive); in [15] it was 1.01 (inactive); in test [16], 0.921 (inactive). Also, the composite z-score in test [4] is 1.21 (inactive); in [10] it was 0.157; in test [11] it was 1.46 (inactive); in test [12], 0.75.
Take `C[C@]1(C(=O)O)c2ccccc2C(=O)N(Cc2ccc(OC(F)(F)F)cc2)[C@H]1c1ccc(CO)cc1`: the z-score in test [1] was 0.0448; in [2], -0.847 (inactive); in [3] it was 0.0944 (inactive); in test [5] it was 0.0993 (inactive); in test [6], -0.475 (inactive); in test [7], 0.248 (inactive). For the same compound, the z-score in test [8] is -0.0775 (inactive); in test [9] it was 0.441; in test [13], 0.465; in test [14], -4.09 (inactive); in test [15], -0.159 (inactive); in test [16] it was -0.344 (inactive). Also, the composite z-score is -0.295 (inactive) in test [4], 0.265 in [10], -0.336 (inactive) in [11] and -1.05 in [12].
With `C=C(/C(=C/C[C@@H](OC(=O)c1ccncc1)c1cccc(OCCO)c1)c1cnc2ccccc2c1)C(C)C`, the z-score in [1] was -0.118; in test [2] it was -1.48 (inactive); in test [3] it was -0.59 (inactive); in test [5], 1.86 (inactive); in [6] it was 0.152 (inactive); in test [7], -0.192 (inactive). Also, the z-score was -0.284 (inactive) in test [8]; 0.0866 in test [9]; -2.88 in [13]; -4.48 (inactive) in [14]; 0.242 (inactive) in [15]; 0.258 (inactive) in test [16]. Also, the composite z-score in test [4] was -5.68 (inactive); in [10], 0.227; in test [11], 0.601 (inactive); in test [12] it was 0.602.
`[N-]=[N+]=NCc1ccccc1C[C@]1(C(=O)N2CCOCC2)COC(c2ccc(OCCCO)cc2)=N1`: the z-score in test [1] was 0.0629; in test [2] it was -2.42 (inactive); in test [3], 0.117 (inactive); in test [5], 0.715 (inactive); in [6], 1.43 (inactive); in test [7], 2.56 (inactive). Further, the z-score is 1.71 (inactive) in test [8]; 0.698 in [9]; -2.2 in test [13]; -4.87 (inactive) in test [14]; -0.677 (inactive) in test [15]; -0.718 (inactive) in test [16]. Also, the composite z-score in test [4] was 0.42 (inactive); in [10], 0.18; in test [11], 0.15 (inactive); in [12] it was 0.711.
Consider `COc1ccc(C(O)C2C=CC3C(=O)N(c4ccccc4)C(=O)C3N2Nc2ccc(C(C)C)cc2)c2ccccc12` (centres undefined), for which the z-score was -2.57 in [1]; -1.62 (inactive) in [2]; -0.871 (inactive) in test [3]; 1.8 (inactive) in [5]; 0.427 (inactive) in [6]; 0.0571 (inactive) in [7]. Moreover, the z-score in test [8] is 0.313 (inactive); in test [9], -0.208; in test [13], -0.247; in test [14] it was -0.93 (inactive); in [15], 0.417 (inactive); in test [16], 0.0807 (inactive). Also, the composite z-score in test [4] is 0.183 (inactive); in test [10] it was 0.349; in test [11] it was 0.886 (inactive); in test [12], 0.802.
